The source of these data is PubChem BioAssay (NCI).

The panel holds about 83,000 compounds, 20% with a hit somewhere; the sample as a whole holds those more often.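 Plates (96-well) were seeded with cells, treated with compound at one concentration, and incubated for 48 hours before percent growth was determined.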 Active and inactive are the calls of the source. Rule for the calls: active = growth percent below 10; inactive = the rest.

Among the test systems are HCT-15 colon; HT29 colon; SNB-75 CNS; U251 CNS; PC-3 prostate; SK-MEL-5 melanoma; UACC-62 melanoma; LOX IMVI melanoma; SK-MEL-28 melanoma.
Experiment in all cases: NCI-60 one-dose screen, 48 h (100 = growth as untreated, 0 = no growth, -100 = all killed)
Details in all cases: 10 µM unless noted

With `CC(C(=O)n1cc(-c2ccccc2)c(-c2ccccc2)c1)c1ccccc1` (centres undefined), the growth is 112% (inactive) in the experiment with HCT-15 colon; 107% (inactive) in the experiment on HT29 colon; 92.9% (inactive) in the experiment with SNB-75 CNS; 91.1% (inactive) in the experiment on U251 CNS; 95.9% (inactive) with PC-3 prostate; 99.1% (inactive) in the experiment with SK-MEL-5 melanoma. For the same molecule, the growth was 106% (inactive) in the experiment on UACC-62 melanoma, 97.8% (inactive) in the experiment with LOX IMVI melanoma and 112% (inactive) in the experiment on SK-MEL-28 melanoma.
Consider `CC(=O)Nc1ccc(S(=O)(=O)N2C(=O)CCC2C(=O)Nc2ccc(Br)cc2)cc1` (centres undefined), for which the growth is 7.48% (active) in the experiment with HCT-15 colon; 21.4% (inactive) with HT29 colon; 59% (inactive) in the experiment on SNB-75 CNS; 22.2% (inactive) in the experiment on U251 CNS; 17% (inactive) in the experiment with PC-3 prostate; 17.6% (inactive) in the experiment with SK-MEL-5 melanoma. Also, the growth is 15.3% (inactive) in the experiment on UACC-62 melanoma, 6.05% (active) with LOX IMVI melanoma and 50.2% (inactive) in the experiment on SK-MEL-28 melanoma.
As to `CCOC(=O)c1cc(/C(=N\O)c2cc(OC)c(OC)c(OC)c2)n2c(C)cccc12`, the growth in the experiment on HCT-15 colon is 25.7% (inactive); in the experiment with HT29 colon, 9.58% (active); with SNB-75 CNS it was 9.5% (active); with U251 CNS it was 26.2% (inactive); in the experiment on PC-3 prostate it was 31.4% (inactive); in the experiment with SK-MEL-5 melanoma, 14.5% (inactive). The growth in the experiment on UACC-62 melanoma is 27% (inactive); in the experiment on LOX IMVI melanoma, 37.9% (inactive); in the experiment on SK-MEL-28 melanoma, 58.4% (inactive).
As for `CC[C@]1(O)C[C@@H]2CN(Cc3c([nH]c4ccccc34)[C@@](C(=O)OC)(c3cc4c(cc3OC)N(C)[C@H]3[C@@](O)(C(=O)OC)[C@H](OC(C)=O)[C@]5(CC)[C@@H]6C[C@@H]6CN6CC[C@]43[C@@H]65)C2)C1`, the growth in the experiment with HCT-15 colon was 60.7% (inactive); with HT29 colon, -2.26% (active); with SNB-75 CNS, 10.1% (inactive); with U251 CNS, 6.95% (active); in the experiment on PC-3 prostate it was 14% (inactive); with UACC-62 melanoma, 34% (inactive). Moreover, the growth in the experiment with LOX IMVI melanoma is 19.1% (inactive); with SK-MEL-28 melanoma, 64.4% (inactive).
For `CCN(C(=O)c1cc2ncccc2[nH]1)[C@H]1CCC[C@@H](NCc2cccc(F)c2)C1`, the growth in the experiment on HCT-15 colon is 100% (inactive); with HT29 colon, 105% (inactive); in the experiment on SNB-75 CNS, 88% (inactive); in the experiment on U251 CNS, 107% (inactive); in the experiment on PC-3 prostate, 102% (inactive); in the experiment on SK-MEL-5 melanoma, 96.3% (inactive). Also, the growth was 98% (inactive) in the experiment with UACC-62 melanoma, 94.8% (inactive) in the experiment with LOX IMVI melanoma and 103% (inactive) in the experiment with SK-MEL-28 melanoma.
Turning to `COc1cc(Cn2c(-c3nonc3N)nc3ccccc32)ccc1C`, the growth is 19.5% (inactive) in the experiment on HCT-15 colon; 0.109% (active) in the experiment with HT29 colon; -0.424% (active) with SNB-75 CNS; 21.6% (inactive) in the experiment with U251 CNS; 24.4% (inactive) with PC-3 prostate; 19.1% (inactive) in the experiment on SK-MEL-5 melanoma. The growth was 37.9% (inactive) in the experiment with UACC-62 melanoma, 42.6% (inactive) in the experiment with LOX IMVI melanoma and 51.6% (inactive) in the experiment with SK-MEL-28 melanoma.
With `CSc1ccccc1C#C/C=C\C#Cc1ccccc1N1CCCCC1=O`, the growth in the experiment with HCT-15 colon was 112% (inactive); in the experiment with HT29 colon, 94.9% (inactive); in the experiment with SNB-75 CNS, 118% (inactive); in the experiment with U251 CNS, 93.6% (inactive); in the experiment on PC-3 prostate, 77.7% (inactive); in the experiment on SK-MEL-5 melanoma, 101% (inactive). Further, the growth in the experiment on UACC-62 melanoma was 78.5% (inactive); in the experiment on LOX IMVI melanoma, 91.8% (inactive); in the experiment on SK-MEL-28 melanoma, 153% (inactive).
Consider `C[C@]12CC[C@@H]3c4cc(O)c(O)cc4CC[C@H]3[C@@H]1CC[C@@H]2O`, for which the growth in the experiment on HCT-15 colon was 30% (inactive); with HT29 colon it was 96.4% (inactive); in the experiment on SNB-75 CNS, -14.5% (active); in the experiment with U251 CNS it was 35.8% (inactive); with PC-3 prostate, 58.6% (inactive); in the experiment with SK-MEL-5 melanoma it was 26.5% (inactive). Besides, the values for the growth in the experiment on UACC-62 melanoma, with LOX IMVI melanoma and in the experiment with SK-MEL-28 melanoma were 33.8% (inactive), 40% (inactive) and 39.6% (inactive), respectively.
As to `O=c1[nH]c(-c2cn(-c3ccc(Cl)cc3)nn2)nc2ccccc12`, the growth with HCT-15 colon was 101% (inactive); with HT29 colon it was 72.3% (inactive); in the experiment with SNB-75 CNS it was -9.19% (active); in the experiment with U251 CNS, 74.5% (inactive); in the experiment with PC-3 prostate it was 74.8% (inactive); in the experiment with SK-MEL-5 melanoma, 79% (inactive). Further, the growth with UACC-62 melanoma is 60.9% (inactive); in the experiment on LOX IMVI melanoma, 90.8% (inactive); in the experiment with SK-MEL-28 melanoma it was 58.1% (inactive).
Consider `O=C(O)c1ccc(-n2cc(CNc3ccc(C(F)(F)F)cc3)c(-c3ccccc3)n2)cc1`, for which the growth was 84.3% (inactive) in the experiment with HCT-15 colon; 114% (inactive) in the experiment with HT29 colon; 92.1% (inactive) with SNB-75 CNS; 81% (inactive) with U251 CNS; 79.7% (inactive) in the experiment with PC-3 prostate; 91.5% (inactive) with SK-MEL-5 melanoma. Besides, the growth with UACC-62 melanoma is 72.9% (inactive); in the experiment on LOX IMVI melanoma, 89.2% (inactive); in the experiment on SK-MEL-28 melanoma, 95.2% (inactive).
In the case of `COc1ccc(OC)c(NC(=O)c2cc(S(=O)(=O)N3CCc4ccccc43)ccc2OC)c1`, the growth in the experiment on HCT-15 colon is 107% (inactive); with HT29 colon, 76.7% (inactive); with SNB-75 CNS it was 85.1% (inactive); in the experiment with U251 CNS, 92.1% (inactive); in the experiment with PC-3 prostate, 88.5% (inactive); in the experiment with SK-MEL-5 melanoma it was 67.6% (inactive). In addition, the growth in the experiment on UACC-62 melanoma was 79.2% (inactive); in the experiment with LOX IMVI melanoma, 94.7% (inactive); in the experiment with SK-MEL-28 melanoma it was 131% (inactive).
With `Cc1ccc(S(=O)(=O)OC2COCOC2C(OS(=O)(=O)c2ccc(C)cc2)C2OCOCC2OS(=O)(=O)c2ccc(C)cc2)cc1` (centres undefined), the growth in the experiment on HCT-15 colon is 107% (inactive); in the experiment on HT29 colon, 98.7% (inactive); in the experiment on SNB-75 CNS it was 115% (inactive); in the experiment with U251 CNS, 102% (inactive); with PC-3 prostate, 97.6% (inactive); with SK-MEL-5 melanoma, 99.9% (inactive). The growth was 98.3% (inactive) in the experiment on UACC-62 melanoma, 103% (inactive) in the experiment on LOX IMVI melanoma and 118% (inactive) in the experiment with SK-MEL-28 melanoma.
For the molecule `COc1ccc(/C=C(\C#N)c2ccc([N+](=O)[O-])cc2)c2ccccc12`, the growth was 75.7% (inactive) in the experiment on HCT-15 colon; 76.8% (inactive) in the experiment on HT29 colon; -16% (active) with SNB-75 CNS; 27% (inactive) in the experiment on U251 CNS; 62.5% (inactive) in the experiment with PC-3 prostate; 74.9% (inactive) with SK-MEL-5 melanoma. Moreover, the figures for the growth with UACC-62 melanoma, in the experiment on LOX IMVI melanoma and in the experiment on SK-MEL-28 melanoma were 37.1% (inactive), 70.2% (inactive) and 59.2% (inactive), respectively.
For the molecule `CCC(=O)Nc1ccccc1C#C/C=C\C#Cc1ccccc1SC`, the growth in the experiment with HCT-15 colon is 43.9% (inactive); in the experiment on HT29 colon, 29.6% (inactive); in the experiment with SNB-75 CNS, 60.6% (inactive); in the experiment on U251 CNS, 48.9% (inactive); with PC-3 prostate, 51.9% (inactive); in the experiment with SK-MEL-5 melanoma, 23.8% (inactive). The growth in the experiment on UACC-62 melanoma was 40.1% (inactive); in the experiment with LOX IMVI melanoma, 57.9% (inactive); in the experiment on SK-MEL-28 melanoma it was 81.2% (inactive).
As for `CCN1C(=O)N[C@H]2[C@@H]3NC(=O)c4ccc(Cl)n4[C@@H]3C[C@]21O`, the growth is 13.4% (inactive) with HCT-15 colon; 2.91% (active) in the experiment on HT29 colon; -2.5% (active) with SNB-75 CNS; -5.63% (active) with U251 CNS; 9.77% (active) in the experiment on PC-3 prostate; -20.9% (active) in the experiment with UACC-62 melanoma. Also, the results for the growth with LOX IMVI melanoma and in the experiment with SK-MEL-28 melanoma were -6.47% (active) and -6.88% (active), respectively.
On to `Cc1cc(C(=O)CSc2nc3ccccc3c(=O)[nH]2)c(C)n1C`, for which the growth in the experiment on HCT-15 colon is 104% (inactive); in the experiment on HT29 colon, 96.6% (inactive); with SNB-75 CNS, 118% (inactive); in the experiment on U251 CNS, 96.2% (inactive); in the experiment on PC-3 prostate, 83.9% (inactive); in the experiment with SK-MEL-5 melanoma, 98.4% (inactive). Also, the figures for the growth in the experiment with UACC-62 melanoma, in the experiment on LOX IMVI melanoma and with SK-MEL-28 melanoma were 90.5% (inactive), 94.7% (inactive) and 121% (inactive), respectively.
As for `NC(=O)c1c(NC(=O)c2ccc3c(c2)OCO3)sc2c1CCC(=O)C2`, the growth in the experiment on HCT-15 colon was -40.5% (active); in the experiment on HT29 colon it was -45.5% (active); in the experiment on SNB-75 CNS, -12.6% (active); in the experiment on U251 CNS, -9.21% (active); in the experiment on PC-3 prostate, 3.13% (active); with SK-MEL-5 melanoma, -94.2% (active). Moreover, the growth in the experiment with UACC-62 melanoma is -37.8% (active); in the experiment on LOX IMVI melanoma it was 15% (inactive); with SK-MEL-28 melanoma it was -38.7% (active).
Turning to `CCSc1nnc(NC(=O)Cc2ccc(Cl)cc2)s1`, the growth was 98.3% (inactive) with HCT-15 colon; 114% (inactive) in the experiment on HT29 colon; 106% (inactive) in the experiment on SNB-75 CNS; 98.7% (inactive) in the experiment with U251 CNS; 101% (inactive) in the experiment on PC-3 prostate; 107% (inactive) in the experiment on SK-MEL-5 melanoma. Besides, the growth in the experiment on UACC-62 melanoma was 97% (inactive); in the experiment on LOX IMVI melanoma it was 97.1% (inactive); in the experiment with SK-MEL-28 melanoma, 113% (inactive).
On to `O=c1[nH]c(CN2CCN(c3ccccc3F)CC2)nc2sc3c(c12)CCC3`, for which the growth with HCT-15 colon is 112% (inactive); in the experiment with HT29 colon, 106% (inactive); in the experiment with SNB-75 CNS, 87.8% (inactive); in the experiment on U251 CNS, 104% (inactive); in the experiment on PC-3 prostate, 102% (inactive); in the experiment with SK-MEL-5 melanoma, 107% (inactive). Further, the results for the growth in the experiment on UACC-62 melanoma, in the experiment on LOX IMVI melanoma and in the experiment on SK-MEL-28 melanoma were 91.9% (inactive), 99.2% (inactive) and 117% (inactive), respectively.
